Here are results for 33 compounds from PubChem BioAssay (NCI).

SMILES strings stand for the structures. About 83,000 compounds went through this panel and 20% of them were active in at least one assay; those are over-represented in the sample as a whole.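 48-hour exposure, single concentration, 96-well plates; percent growth endpoint where 0 means no net growth. Active: below 10.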 Values without a mark were called inactive. Calls of active or inactive are those of the source.

What all share (test): NCI-60 one-dose screen, 48 h (100 = growth as untreated, 0 = no growth, -100 = all killed)
Common to all, as to conditions: 10 µM

The subject of assay [1] is BT-549 breast.
Assay [2] deals with MDA-MB-435 melanoma.
The test system of assay [3] is SW-620 colon.
Assay [4] concerns HCT-116 colon.
In assay [5] the test system is HCC-2998 colon.
For assay [6], the system named is KM12 colon.
Assay [7] has as its system MCF7 breast.

For the compound `O=C(Nc1ccc(CO)cc1)c1ccccc1Nc1ccnc(C(F)(F)F)c1`, the growth in assay [1] was 104%; in assay [2] it was 106%; in assay [3], 105%; in assay [4], 101%; in assay [5], 106%; in assay [6] it was 99.4%.
Take `Oc1[nH]c2ccc(Cl)cc2c1/C=c1/ccc2c(c1)N=C(c1cc(F)cc(F)c1)N=2`: the growth is 81.9% in assay [1]; 1.43% (active) in assay [2]; 53.8% in assay [3]; 52.2% in assay [4]; 86.2% in assay [5]; 44.4% in assay [6].
Regarding `O=C(C[n+]1ccccc1)c1ccc2ccccc2c1`, the growth is 100% in assay [1]; 102% in assay [2]; 98.1% in assay [7]; 91.2% in assay [4]; 93.1% in assay [6].
As to `COc1ccc(OC)c2c1C(=O)CC2C` (stereo not given), the growth was 120% in assay [1]; 102% in assay [2]; 105% in assay [3]; 111% in assay [4]; 103% in assay [6].
For `COc1cc(-c2cc(-c3cc4c([nH]c5ccccc54)c(-c4cc(OC)c(OC)c(OC)c4)n3)cc(-c3ccccc3)n2)cc(OC)c1OC`, the growth is 66.6% in assay [1]; -1.18% (active) in assay [2]; 41.4% in assay [3]; 72.8% in assay [5]; 60% in assay [6].
`O=C(Cc1csc2nc(-c3ccc(Cl)cc3)cn12)N/N=C/c1ccccc1O`: the growth in assay [1] was 62.6%; in assay [2], 67.4%; in assay [7] it was 42.5%; in assay [4], 36.6%; in assay [6], 36.5%.
In the case of `CSc1cc(SC)ncn1`, the growth is 104% in assay [1]; 115% in assay [2]; 103% in assay [3]; 111% in assay [5]; 108% in assay [6].
On to `COc1cc(Cl)cc(-c2nn(-c3cccc(NC(=O)Nc4ccc(Cl)c(C(F)(F)F)c4)c3)cc2-c2ccncc2)c1`, for which the growth was 9.81% (active) in assay [1]; -16.8% (active) in assay [2]; 12.7% in assay [3]; 3.39% (active) in assay [4]; 18.1% in assay [5]; 9.1% (active) in assay [6].
With `CCCCCC(=O)c1ccc(OCCCN2CCN(C(=O)OCC)CC2)cc1`, the growth was 91.4% in assay [1]; 98.8% in assay [2]; 93.2% in assay [3]; 96.9% in assay [5]; 94.4% in assay [6].
As to `COc1cc(-c2cc(/C=C3\C(=O)Nc4ccccc43)[nH]n2)cc(OC)c1OC`, the growth is 34.7% in assay [1]; 38.7% in assay [2]; 60.2% in assay [3]; 47.3% in assay [4]; 87.4% in assay [5]; 10.3% in assay [6].
`COC(=O)C(=C\c1ccc2c(c1)OCO2)/C(=C/c1ccc2c(c1)OCO2)C(=O)OC`: the growth in assay [1] is 95.5%; in assay [2], 104%; in assay [3] it was 110%; in assay [6], 102%.
As to `COc1ccc(S(=O)(=O)Nc2c(/C=C\c3cc(OC)c(OC)c(OC)c3)ccc(OC)c2O)cc1`, the growth was 40.6% in assay [1]; -39.4% (active) in assay [2]; 23.4% in assay [3]; -6.66% (active) in assay [4]; 13.3% in assay [5]; -4.97% (active) in assay [6].
On to `O=C(Nc1ccncc1)C(=O)c1cn(S(=O)(=O)c2ccc(F)cc2)c2ccccc12`, for which the growth in assay [1] is 36.9%; in assay [2], -20.3% (active); in assay [3], 12%; in assay [4], 11.6%; in assay [5], 61.6%; in assay [6], 18.1%.
In the case of `COc1ccc2c(c1)C(=O)c1c-2c(OCCN(C)C)nc2cc(OC)c(OC)cc12`, the growth in assay [1] was 89.9%; in assay [2] it was 56.8%; in assay [3], 38.6%; in assay [4], 30%; in assay [5] it was 63.2%; in assay [6] it was 54.1%.
With `O=C(Nc1cccc(Br)c1)c1cc(=O)[nH]c2ccccc12`, the growth in assay [1] was 82.1%; in assay [2], 101%; in assay [3], 102%; in assay [4] it was 109%; in assay [5] it was 104%; in assay [6], 101%.
Consider `COc1cccc(C2C3=C(COC3=O)N(CCO)c3cc(OC)ccc32)c1` (stereo not given), for which the growth in assay [1] is 16.9%; in assay [2] it was -44.7% (active); in assay [3], 21%; in assay [6], -5.83% (active).
Take `COc1ccc(-c2cc(/C=C3\C(=O)Nc4ccc(Cl)cc43)[nH]n2)cc1OC`: the growth in assay [1] was 99.7%; in assay [2], 91.5%; in assay [3], 97.1%; in assay [4], 73.2%; in assay [5] it was 103%; in assay [6], 29.3%.
For the compound `CCCCCCCNc1nc(C=O)ncc1-c1ccc(C(F)(F)F)cc1`, the growth in assay [1] was 99.7%; in assay [2] it was 100%; in assay [3] it was 98%; in assay [4] it was 98.3%; in assay [5] it was 104%; in assay [6], 91.2%.
Regarding `CCc1ccc2c(c1)N(CCO)C1=C(C(=O)OC1)C2c1ccccc1` (stereo not given), the growth in assay [1] was 87.7%; in assay [2], 21.6%; in assay [3] it was 97.2%; in assay [4], 89.3%; in assay [6], 76.1%.
For the compound `O=C(c1ccc(Cl)cc1Cl)N1CCOCC1`, the growth in assay [1] was 92.3%; in assay [2], 104%; in assay [3], 102%; in assay [4] it was 93.8%; in assay [5], 106%; in assay [6], 110%.
Turning to `CCN(CC)CCCOCCCNc1cc(OC)cc2cccnc12`, the growth in assay [1] was 103%; in assay [2], 112%; in assay [3] it was 99.9%; in assay [4], 94.5%; in assay [6], 102%.
With `CN1CCCNc2c(c(=O)c2=O)NCCCN(C)CCCNc2c(c(=O)c2=O)NCCCN(C)CCCNc2c(c(=O)c2=O)NCCCN(C)CCCNc2c(c(=O)c2=O)NCCCN(C)CCCNc2c(c(=O)c2=O)NCCCN(C)CCCNc2c(c(=O)c2=O)NCCCN(C)CCCNc2c(c(=O)c2=O)NCCC1`, the growth in assay [1] was 67.1%; in assay [2], 21.1%; in assay [3], 41%; in assay [4], 59.2%; in assay [6], 34.9%.
`c1ccc2c(c1)oc1c3c(ccc12)NCCC3`: the growth in assay [1] is 89.5%; in assay [2], 106%; in assay [3], 103%; in assay [4], 95.7%; in assay [5] it was 97.2%; in assay [6], 101%.
In the case of `CCC1(C(C)C)NC(=O)NC1=O` (stereo not given), the growth was 104% in assay [1]; 106% in assay [2]; 103% in assay [7]; 101% in assay [4]; 104% in assay [6].
As to `COc1ccc(-c2nn(-c3cccc(NC(=O)Nc4ccc(Cl)c(C(F)(F)F)c4)c3)cc2-c2ccncc2)cc1Cl`, the growth in assay [1] was 11.2%; in assay [2] it was -24.3% (active); in assay [3], 17.7%; in assay [4], 8.61% (active); in assay [5], 37.7%; in assay [6] it was 4% (active).
For `COc1ccc(/C(=C2/O[C@@H]([C@H]3COC(C)(C)O3)[C@H]3OC(C)(C)O[C@@H]23)c2cc(OC)c(OC)c(OC)c2)cc1O`, the growth is 67.5% in assay [1]; -10.2% (active) in assay [2]; 60.9% in assay [7]; 78.1% in assay [4]; 5.71% (active) in assay [6].
In the case of `CSCCCNC(=O)c1ccc2c(c1)/C(=C/c1[nH]c(C)cc1C)C(=O)N2`, the growth in assay [1] was 9.33% (active); in assay [2], 13.4%; in assay [3] it was 28.9%; in assay [4], 3.75% (active); in assay [5] it was 30.3%; in assay [6] it was 17.1%.
Take `C[N+](C)(C)c1ncnc2nc[nH]c12`: the growth is 95.3% in assay [2]; 120% in assay [3]; 90.8% in assay [7]; 97.3% in assay [4]; -10.1% (active) in assay [5]; 110% in assay [6].
On to `Cc1cc(Cc2cc(C)c(O)c(C)c2)cc(C)c1O`, for which the growth in assay [2] is -29% (active); in assay [3], 21.6%; in assay [7], 22.8%; in assay [4], 30.6%; in assay [5], 74.4%; in assay [6] it was 39.4%.
Take `COc1cc(/C=N/NC(=O)c2ccccc2Nc2cccc(C(F)(F)F)c2)cc(OC)c1OC`: the growth in assay [2] is -34% (active); in assay [3], 3.91% (active); in assay [7] it was 5.18% (active); in assay [4], 158%; in assay [5], 28.2%; in assay [6], 16.6%.
On to `O=C1/C(=C\c2cn(C(=O)c3ccc(Cl)cc3)c3ccccc23)c2ccccc2N1C(=O)c1ccc(Cl)cc1`, for which the growth in assay [2] was 97.6%; in assay [3], 93.1%; in assay [7] it was 71.1%; in assay [4] it was 65.1%; in assay [6], 24.3%.
Consider `CCCCCCCCCCCCCCCCN(C(C)c1ccccc1)S(=O)(=O)c1ccc(OC)c(N)c1` (stereo not given), for which the growth is 108% in assay [2]; 99.7% in assay [3]; 95.9% in assay [7]; 101% in assay [4]; 97.6% in assay [5]; 100% in assay [6].
Consider `O=C(CC(c1ccccc1)N1CCOCC1)c1ccccc1` (stereo not given), for which the growth in assay [1] was 89.8%; in assay [2], 89.7%; in assay [4] it was 34.5%; in assay [6], 23%.
